# Assay results from PubChem BioAssay AID504329 (Southern Research Specialized Biocontainment Screening …, 2011).
# Hit rate of the full screen: of about 340,000 compounds, about 1,000 (0.29%) were called active. Rule as the data show it: inconclusive = inhibition above about 27% without an active follow-up result; inactive = below that. The list is a sample of the results. Entries with a potency or affinity are not part of this list.
# Assay: H1N1 influenza NS1A inhibitors, functional cell based assay (AID 504329)
# Conditions: percent inhibition, at 12.5 µM, active compounds read high
row,SMILES,inhibition
1,COc1ccc(NC(=S)N(CCO)Cc2ccccc2)cc1,1.27% (inactive)
2,CN(C(=O)c1cncc(Br)c1)C1C2CC3CC(C2)CC1C3 (stereo not given),0.5% (inactive)
3,O=C(COC(=O)C1CCC1)Nc1cc(S(=O)(=O)N2CCCCC2)ccc1Cl,3.86% (inactive)
4,O=C(c1cc(C2CC2)nn1-c1ccccc1)N1CCN(c2ncc(C(F)(F)F)cc2Cl)CC1,-6.87% (inactive)
5,CCc1ccccc1NCC(=O)Nc1ccccc1C(=O)OC,-3.34% (inactive)
6,Cc1c(C)c2ccc(OCC(=O)c3ccccc3)cc2oc1=O,-16.6% (inactive)
7,CC(=O)Nc1ccc(S(=O)(=O)N2CCN(CCc3ccccc3)CC2)cc1,0.26% (inactive)
8,Nc1ccccc1N=Cc1c(O)n(CCC2=CCCCC2)c(=O)[nH]c1=O,-8.66% (inactive)
9,COC(CNC(=O)C1CCCN(S(=O)(=O)c2c(C)noc2/C=C/c2cccs2)C1)OC (stereo not given),9.65% (inactive)
10,O=C(OCc1ccccc1)N1CCC2CC1c1cc(-c3ccccc3)ccc12 (stereo not given),-8.29% (inactive)
11,CCOc1cccc(CN2CCCC(CNC(=O)c3cccc(OC)c3OC)C2)c1 (stereo not given),0.84% (inactive)
12,COc1ccc(CCNC(=O)COC(=O)c2cc(S(=O)(=O)N3CCCC3)ccc2O)cc1,-7.2% (inactive)
13,C=CCCN(C(C(=O)OC)C(C)C)S(=O)(=O)c1ccccc1Br (stereo not given),-12.7% (inactive)
14,COc1ccc(Br)cc1/C=N/NC(=O)Cn1nnnc1N,0.27% (inactive)
15,O=C(N/N=C/c1cc([N+](=O)[O-])ccc1O)Nc1ccccc1,-0.02% (inactive)
16,Cc1ccc(NC(=O)CCC(=O)N/N=C/c2cc([N+](=O)[O-])ccc2O)cc1,-7.13% (inactive)
17,Cc1ccc(C)c(NC(=O)CCC(=O)N/N=C/c2cc([N+](=O)[O-])ccc2O)c1,8.85% (inactive)
18,Cc1ccccc1NC(=O)CCC(=O)N/N=C/c1cc([N+](=O)[O-])ccc1O,10.1% (inactive)
19,O=C(N/N=C/c1cc([N+](=O)[O-])ccc1O)C1CC1,4.39% (inactive)
20,CN1CCN(CCC(=O)N/N=C/c2cc([N+](=O)[O-])ccc2OC(F)F)CC1,-8.9% (inactive)
21,Nc1nnnn1CC(=O)N/N=C/c1cc([N+](=O)[O-])ccc1Cl,-6.51% (inactive)
22,Cc1cc(C)c2c(c1)-c1c(ssc1=S)C(C)(C)N2C(=O)CSc1nncn1C,9.33% (inactive)
23,O=c1[nH]c(=O)n(Cc2ccco2)c(O)c1/C=N/N1CCCCCC1,12.8% (inactive)
24,CCN(CC(=O)Nc1c(F)cccc1F)C(=O)CSCc1c(C)noc1C,-12.8% (inactive)
25,COCCn1c(C)cc(C(=O)COC(=O)CNC(=O)c2ccccc2)c1C,4.38% (inactive)
